Reference: PubChem BioAssay AID504734 (The Scripps Research Institute Molecular Screening Center, 2011)
In all, about 340,000 compounds went through this assay and about 730 (0.21%) were called active. For the sample, actives were picked, then their nearest neighbours and some compounds at random. A number with no mark means an inactive call.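 How the source made its calls: active means inhibition above the mean over all tested compounds plus 3 SD (cut at about 21% in these data); inactive means the rest.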

The molecules below were run against Toll-like receptor 9 (Homo sapiens) + Myeloid differentiation primary response protein MyD88 (Homo sapiens) (UniProt Q9NR96+Q99836) (assay: disruptors of TLR9 binding to MyD88 – cell-based, CHO, BLA complementation, fluorescence, primary screen (AID 504734;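 further: 0% = DMSO only wells and 100% = clavulanate BLA inhibitor control wells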)). Conditions: CHO BLA complementation TLR9-MyD88, CCF4 FRET ratio; at 4.98 µM; stronger effect = higher value.
Toll-like receptor 9 (Homo sapiens) + Myeloid differentiation primary response protein MyD88 (Homo sapiens), sequence (Q99836 whole entry, looked up): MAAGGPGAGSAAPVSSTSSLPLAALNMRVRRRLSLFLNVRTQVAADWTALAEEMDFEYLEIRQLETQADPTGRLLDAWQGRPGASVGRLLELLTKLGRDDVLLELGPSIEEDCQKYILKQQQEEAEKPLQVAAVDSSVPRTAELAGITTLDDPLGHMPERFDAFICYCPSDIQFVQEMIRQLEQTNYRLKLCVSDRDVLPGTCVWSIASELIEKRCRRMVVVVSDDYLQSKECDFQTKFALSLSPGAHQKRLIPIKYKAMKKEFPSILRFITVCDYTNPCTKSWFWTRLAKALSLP
Toll-like receptor 9 (Homo sapiens) + Myeloid differentiation primary response protein MyD88 (Homo sapiens), sequence (Q9NR96 whole entry, looked up): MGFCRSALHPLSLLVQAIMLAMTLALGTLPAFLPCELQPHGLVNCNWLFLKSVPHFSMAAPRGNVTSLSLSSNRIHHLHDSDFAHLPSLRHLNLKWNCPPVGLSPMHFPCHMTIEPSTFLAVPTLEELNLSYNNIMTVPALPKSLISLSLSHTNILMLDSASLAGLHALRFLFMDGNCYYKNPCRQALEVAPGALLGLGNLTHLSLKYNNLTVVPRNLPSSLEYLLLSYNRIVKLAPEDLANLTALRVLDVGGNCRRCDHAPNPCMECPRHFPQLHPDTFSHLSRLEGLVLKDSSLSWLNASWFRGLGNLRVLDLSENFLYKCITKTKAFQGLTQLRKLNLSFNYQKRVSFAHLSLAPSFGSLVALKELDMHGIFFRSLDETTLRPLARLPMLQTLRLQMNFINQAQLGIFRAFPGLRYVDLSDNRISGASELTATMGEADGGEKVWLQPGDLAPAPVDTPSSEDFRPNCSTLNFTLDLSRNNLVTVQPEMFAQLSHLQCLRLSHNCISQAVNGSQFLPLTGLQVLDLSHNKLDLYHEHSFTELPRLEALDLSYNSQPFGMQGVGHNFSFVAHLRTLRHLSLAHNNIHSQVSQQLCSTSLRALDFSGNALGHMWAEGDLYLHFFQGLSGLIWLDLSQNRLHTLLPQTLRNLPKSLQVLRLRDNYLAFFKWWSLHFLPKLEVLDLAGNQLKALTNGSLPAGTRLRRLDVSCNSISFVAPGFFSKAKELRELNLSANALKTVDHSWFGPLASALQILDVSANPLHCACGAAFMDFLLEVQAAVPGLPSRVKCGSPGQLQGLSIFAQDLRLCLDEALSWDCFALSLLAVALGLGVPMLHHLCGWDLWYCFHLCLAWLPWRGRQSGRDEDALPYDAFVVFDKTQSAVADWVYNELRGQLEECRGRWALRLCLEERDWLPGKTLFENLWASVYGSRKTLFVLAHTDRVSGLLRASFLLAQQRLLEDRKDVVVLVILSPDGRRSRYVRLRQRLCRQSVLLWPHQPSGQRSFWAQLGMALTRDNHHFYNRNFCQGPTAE

In the case of COc1ccc(-c2nn(-c3ccccc3)cc2/C=N/Nc2ccccn2)cc1OC, the inhibition is reported as 27.6% (active).
With CS(=O)(=O)c1sc2nc(-c3ccccc3)cc(-c3ccccc3)c2c1N the inhibition was 21.5% (active).
COc1ccc(-c2cc(C(F)(F)F)nc(S(C)(=O)=O)n2)cc1OC was tested, and the inhibition was 27.6% (active).
COc1ccc(-c2nc3cnccn3c2NC2CCCCC2)cc1-c1cccc(Cl)c1 was tested, and the inhibition was 40.9% (active).
With Nc1cccc2c1C(=O)N(Cc1nnc(-c3ccccc3Br)o1)C2=O the inhibition was 21.2% (active).
In the case of CC1(C)CC(=O)C(C2c3ccccc3S(=O)(=O)c3ccccc32)C(=O)C1, the inhibition is reported as 22.1% (active).
For Nc1c(C(=O)c2cccs2)sc2nsc(SCCN3CCCCC3)c12, the inhibition was 31.4% (active).
Cc1cccc(NC(=O)c2nc(S(=O)(=O)Cc3ccccc3)ncc2Cl)c1 was tested, and the inhibition was 48.7% (active).
In the case of Cc1cccc(CS(=O)(=O)c2ncc(Cl)c(C(=O)Nc3ccc(F)cc3)n2)c1, the inhibition is reported as 35.3% (active).
CN(O)C(=S)c1ccccc1 was tested, and the inhibition was 21.8% (active).

First: O=Cc1cn(-c2ccccc2)nc1-c1ccccn1
Second: COc1ccc(-c2nn(-c3ccccc3)cc2C(=O)Nc2nccs2)cc1OC
The inhibition of the first is lower: -5.05% for the first, 7.8% for the second.

First: NC1=CC(=O)C(=O)c2cccnc21
Second: Cn1cnnc1SCc1nnc(-c2ccccc2Br)o1
The inhibition of the first is higher: -3.3% for the first, -5.92% for the second.

Going from Cc1nc2ccccn2c(=O)c1NC(=O)c1ccc(Br)o1 to Cc1ccc(CS(=O)(=O)c2ncc(Cl)c(C(=O)Nc3nnc(C)s3)n2)cc1, the inhibition rises from -8.57% to 12.2%.

Compared with C[C@H]1CN([C@@H](C)CO)C(=O)CCCn2cc(nn2)CO[C@@H]1CN(C)S(=O)(=O)c1cccs1, COc1ccc(S(=O)(=O)N(C)C[C@H]2OCc3cnnn3CCCC(=O)N([C@H](C)CO)C[C@H]2C)cc1 is lower in inhibition: -3.23% for the first, -12.9% for the second.

Compared with Nc1cccc(-c2cc(-c3ccccc3)nc(-c3cccc(N)c3)n2)c1, COc1ccc(-c2cc(-c3ccc(N)cc3)nc(N)c2C#N)cc1OC is lower in inhibition: 4.91% for the first, -1.14% for the second.

First: CCN(CC)C(=O)c1sc2nc(-c3ccccc3)ccc2c1N
Second: CCN(CC)C(=O)C1=C(C)N(Cc2ccc(OC)cc2)C(=O)C(CC(=O)NCCCCc2ccccc2)C1 (stereo not given)
The inhibition of the first is higher: 1.41% for the first, -3.92% for the second.

Going from CCOC(=O)C(C(=O)c1ccccc1)C(c1ccccc1)c1nccc2ccccc12 (stereo not given) to CN(Cc1ccccc1)C(=O)c1cccc(C(=O)N(C)Cc2ccccc2)c1, the inhibition falls from -3.27% to -10.2%.

Compared with O=C(O)c1ccccc1Cc1ccc(F)c2ccccc12, CC1CCCC(C)N1C(=O)COC(=O)c1ccccc1C(=O)c1ccccc1 (stereo not given) is lower in inhibition: 0.89% for the first, -3.35% for the second.

Going from O=C1NC(Cc2ccccc2)c2nc3ccc(Br)cc3c(=O)n2-c2cc3ccccc3cc21 (stereo not given) to Cc1cc(C)c2c(=O)n3c(nc2c1)C(CC(C)C)NC(=O)c1cc2ccccc2cc1-3 (stereo not given), the inhibition rises from 4.34% to 9.57%.

Going from COc1ccc(-c2ccc(Nc3ccc(S(=O)(=O)N4CCCC4)cc3)nn2)cc1OC to COc1ccc(NC(=O)CCCOc2ccc(C(C)=O)cc2)cc1S(=O)(=O)N1CCCCC1, the inhibition falls from -1.95% to -6.11%.

Going from Cc1ccc(S(=O)(=O)N2CCOCC2)cc1NC(=O)c1ccncc1 to O=C(Nc1ccc(F)cc1)c1ccc(S(=O)(=O)NCc2cccnc2)cc1, the inhibition rises from -10.3% to -9.53%.

First: CCN1CCCC1CNC(=O)c1ccc2c(c1)NC(=O)/C(=C\c1ccccc1F)S2 (stereo not given)
Second: CCN1CCN(CCNC(=O)c2ccc3c(c2)NC(=O)/C(=C\c2cccc(Cl)c2)S3)CC1
The inhibition of the first is lower: 5.07% for the first, 13.2% for the second.

Going from COc1ccc(-c2nc3cnccn3c2NC(C)(C)CC(C)(C)C)cc1O to COc1ccc(-c2nc3cc(C)ccn3c2NC2CCCCC2)cc1SC1CCCCC1, the inhibition rises from -0.94% to -0.33%.

Going from CN(C)C(CNC(=O)c1cc(Br)c(Br)s1)c1ccco1 (stereo not given) to Cc1noc(C)c1NC(=O)N(C)C[C@@H]1Oc2cc(Br)ccc2S(=O)(=O)N([C@@H](C)CO)C[C@H]1C, the inhibition falls from 6.8% to 6.19%.

Compared with NC(=S)NN=Cc1ccc(OC(=O)COc2cc(Cl)c(Cl)cc2Cl)cn1, CSc1nnc(NC(=O)c2nc(S(=O)(=O)Cc3ccc(C)cc3)ncc2Cl)s1 is lower in inhibition: 12.2% for the first, 4.24% for the second.

Compared with CC1(C)OC(=O)C2=C(CC(c3ccccc3)OC2CCc2ccccc2)O1 (stereo not given), Cc1ccc(S(=O)(=O)N2C[C@@H](C)[C@]3(C2)[C@H](O)[C@H](OC(=O)NCc2ccccc2)C[C@H]2C(=O)N(c4ccccc4)C(=O)[C@H]23)cc1 is higher in inhibition: -19.4% for the first, -1.46% for the second.

First: COc1ccc(S(=O)(=O)N2CCN(CC(=O)N3CCNC3=O)CC2)cc1OC
Second: CCCCCCn1c(=O)n2n(c1=O)C[C@]1(OC(=O)NCc3ccc(OC)c(OC)c3)CN(S(=O)(=O)c3ccc(C)cc3)C[C@]1(O)C2
The inhibition of the first is higher: 7.47% for the first, -2.87% for the second.

Compared with COc1ccc([C@H]2N[C@]3(CCCN(CC4CCCCC4)C3=O)[C@H]3C(=O)N(C)C(=O)[C@@H]23)cc1, COc1ccc([C@H]2N[C@]3(CCCN(Cc4ccco4)C3=O)[C@H]3C(=O)N(C)C(=O)[C@@H]23)cc1 is lower in inhibition: 1.4% for the first, -4.25% for the second.

First: Cc1ccn(CC(=O)NC2CCCN(Cc3ccccc3F)C2)n1 (stereo not given)
Second: CCOC(=O)N1CCN(Cc2nnc(-c3ccccc3Cl)o2)CC1
The inhibition of the first is higher: 9% for the first, 7.73% for the second.

Compared with CCOC(=O)C=Cc1ccc(C(=O)OCC)[nH]1, Cc1[nH]c2ccccc2c1C(=O)C(=O)NCc1nnnn1-c1cccc(F)c1 is higher in inhibition: 5.14% for the first, 7.75% for the second.

Going from CC1(C)CC(=O)NC=C(c2ccccc2)C1 to CC1(C)CC(=O)C(CC(=O)N2CCC(Cc3ccccc3)CC2)C(=O)C1, the inhibition falls from -4.24% to -5.62%.

Compared with CN1CCN(c2ccc(NC(=O)c3ccc4c(c3)[nH]c(=O)n4Cc3ccc(F)cc3)cc2)CC1, O=C(NCCc1cccc(F)c1)C1CC(O)CN1C(=O)Nc1ccccc1 (stereo not given) is lower in inhibition: 5.07% for the first, -5.73% for the second.

COC(=O)N(C)C[C@@H]1OCc2cnnn2CCCC(=O)N([C@@H](C)CO)C[C@@H]1C was tested, and the inhibition was -7.29%.
